Source: PubChem BioAssay (National Center for Advancing Translational Sciences (NCATS))
Hits are enriched below; roughly 19% of the tested compounds scored in any of these assays.
DT40 TDP1 CPT = qHTS for Inhibitors of human tyrosyl-DNA phosphodiesterase 1 (TDP1): qHTS in cells in presence of CPT; chicken DT40 Tdp1-/-;hTDP1 cells + 20 nM CPT, ATP luminescence, 48 h; Potency, µM (doses to about 46.2 µM), without a hit: at the highest dose activity change, negative = growth inhibition, hits mostly inhibitors; 420,000 tested, 12% active; note: nearly all actives have a fitted effect of over 55% in size
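Chicken DT40 Tdp1-/- cells complemented with human TDP1, 400 cells/well, exposed to compounds plus 20 nM camptothecin for at least 48 h at 37 C; viability read as ATP content by CellTiter-Glo luminescence.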
TDP1 cell noCPT = qHTS for Inhibitors of human tyrosyl-DNA phosphodiesterase 1 (TDP1): qHTS in cells in absence of CPT; DT40 Tdp1-/- hTDP1 cells, no CPT, ATP luminescence, 48 h; Potency, µM (titrated, usually from 46.2 µM), without a hit: at the highest dose activity change, negative = growth inhibition, usual class: inhibitors; 420,000 tested, 15% active; note: nearly all actives have a fitted effect of over 55% in size
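Luminescent ATP content (CellTiter-Glo) served as the growth readout. Knockout chicken DT40 cells expressing human TDP1 were exposed to compounds without camptothecin for a minimum 48 hr at 37 °C.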
KB-V1 MDR tox = qHTS assay for MDR1-selective chemotherapeutics: Primary screen using the drug-selected MDR subline cells KB-V1 | KB-V1 MDR cells viability, CellTiter-Glo, 72 h | Potency, µM (top dose mostly 46.1 µM), most hits filed as cytotoxic | 400,000 tested, 3.4% active | AID 1347076, 2019; note: nearly all actives have a fitted effect of over 60% in size
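KB-V1, DMEM (no phenol red) + 10% FBS; cpd pin-transferred, titration series; 72 h, 37 degrees C; CellTiter-Glo, luminescence. Data normalized, curve-fit.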
HT1080 IDH1KD tx = qHTS for induction of synthetic lethality in tumor cells producing 2HG: qHTS for the HT-1080-IDH1KD cell line; 360,000 tested, 2% active; Potency, µM (top dose mostly 46.1 µM), for the others: at the top dose activity, negative = toxicity, actives largely listed as cytotoxic; HT-1080 IDH1 knockdown viability, ATP luminescence, 48 h;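 note: 0% = DMSO wells and -100% = cell-free medium wells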
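Luminescent ATP read-out (CellTiter-Glo, 10 min at room temperature) after 48 h compound exposure at 37 °C gave viability of IDH1-knockdown HT-1080 cells. Activity was normalised to DMSO and cell-free wells, then fitted as concentration-response curves.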
KB-3-1 cytotox = qHTS assay for MDR1-selective chemotherapeutics: Primary screen using the parental adenocarcinoma cell KB-3-1 | KB-3-1 viability, CellTiter-Glo ATP luminescence, 72 h | 400,000 tested, 1.4% active | Potency, µM (titrated, usually from 46.1 µM), usual class: cytotoxic; note: nearly all actives have a fitted effect of over 60% in size
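Parental KB-3-1 viability, qHTS format: 72 h compound exposure, 37 °C; CellTiter-Glo; media-only wells and DMSO plates as controls; concentration-effect fits on corrected data.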
HT1080NT lethal = qHTS for induction of synthetic lethality in tumor cells producing 2HG: qHTS for the HT-1080-NT fibrosarcoma cell line; HT-1080-NT fibrosarcoma viability, CellTiter-Glo ATP luminescence, 48 h; Potency, µM (top dose mostly 46.1 µM), for inactives: at the top dose activity, negative = less viability, most hits filed as cytotoxic; 360,000 tested, 1.6% active; AID 686970, 2013;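 note: NT is the 2HG producing partner of a matched IDH1 knockdown line; 0% = DMSO-treated cells and -100% = media-only wells without cells; nearly all actives have a fitted effect of over 55% in size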
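HT-1080-NT fibrosarcoma cells (2HG-overproducing), 750 cells/well in RPMI with 5% FBS, dosed after 2 h and incubated 48 h at 37C. CellTiter-Glo luminescence normalized to DMSO and no-cell wells; concentration-response curves fitted and classed.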
* = called active by the depositor. Calls come from the whole dose curve; as a rule, active = well fitted curve in the direction sought with a large enough effect; inconclusive = small, poorly fitted or top-dose-only effect, or another doubt; inactive = no such curve, though single readings can be large; an effect the other way counts as inactive or inconclusive. Unless noted, % is set by controls: 0 for no effect and ±100 for the full control effect; potency is the fitted concentration of half-maximal effect.

COc1ccc(Cl)cc1NC(=O)Cn1c(=O)n(Cc2nc(C)no2)c(=O)c2ccccc21 was read as DT40 TDP1 CPT -2.7%, TDP1 cell noCPT -18.4%, KB-V1 MDR tox inactive and KB-3-1 cytotox inactive.
`CCOC(=O)c1oc2ccc(S(=O)(=O)n3nc(-c4ccc(OC)cc4)cc3N)cc2c1C` gave DT40 TDP1 CPT 2.91µM*, TDP1 cell noCPT 2.91µM*, KB-V1 MDR tox inconclusive, HT1080 IDH1KD tx -10.3%, KB-3-1 cytotox inconclusive and HT1080NT lethal 12.1%.
CCCN1C(=O)NC2(O)C(=O)c3ccccc3C12O (stereo not given) was read as DT40 TDP1 CPT -0.8%, TDP1 cell noCPT 3.3%, KB-V1 MDR tox inactive, HT1080 IDH1KD tx 10.9%, KB-3-1 cytotox inactive and HT1080NT lethal 7.3%.
Screening Nc1nc(-c2ccccc2)nc2sc3c(c12)CCCC3 returned DT40 TDP1 CPT -8.7%, TDP1 cell noCPT -18.1%, KB-V1 MDR tox 23.1µM*, HT1080 IDH1KD tx -10.2%, KB-3-1 cytotox inactive and HT1080NT lethal -4.5%.
`Cc1ccc(CNc2oc(-c3ccc(COc4ccc(C)cc4)o3)nc2C#N)cc1` gave DT40 TDP1 CPT inconclusive, TDP1 cell noCPT inconclusive, KB-V1 MDR tox inactive and KB-3-1 cytotox inactive.
`Cc1cc(=O)oc2cc(OCC(=O)N3CCCC(C)C3)ccc12` (stereo not given) gave DT40 TDP1 CPT -4.5%, TDP1 cell noCPT -20.6%, KB-V1 MDR tox inactive, HT1080 IDH1KD tx 3.7%, KB-3-1 cytotox inactive and HT1080NT lethal 6.2%.
Screening Cn1c(SCc2ccccc2)nc(N)c(N=O)c1=O returned DT40 TDP1 CPT inconclusive, TDP1 cell noCPT 14.6µM*, KB-V1 MDR tox inactive, HT1080 IDH1KD tx -14.4%, KB-3-1 cytotox inactive and HT1080NT lethal -4.7%.
Screening Cc1ccc(NC(=O)Cn2cc(C(=O)c3cccs3)c3ccccc32)cc1C returned DT40 TDP1 CPT inconclusive, TDP1 cell noCPT inconclusive, KB-V1 MDR tox inactive and KB-3-1 cytotox inconclusive.
For CCc1ccc(S(=O)(=O)c2nnn3c2nc(NCc2ccccc2)c2cc(Cl)ccc23)cc1 the results were DT40 TDP1 CPT inconclusive, TDP1 cell noCPT inconclusive, KB-V1 MDR tox inactive and KB-3-1 cytotox inactive.
CCCc1nc2ccccc2n1CCc1ccccc1 was read as DT40 TDP1 CPT 29.1µM*, TDP1 cell noCPT 20.6µM*, KB-V1 MDR tox inconclusive, HT1080 IDH1KD tx 0.7%, KB-3-1 cytotox inactive and HT1080NT lethal -7.5%.
`O=C(CN1C(=O)c2ccccc2C1=O)c1ccccc1` gave DT40 TDP1 CPT -0.3%, TDP1 cell noCPT -0.8%, KB-V1 MDR tox inactive, HT1080 IDH1KD tx 18.5%, KB-3-1 cytotox inactive and HT1080NT lethal 14.9%.
`Cc1ccc(C(=O)C(OC(=O)CNC(=O)COc2ccccc2C)c2ccccc2)cc1` (stereo not given) gave DT40 TDP1 CPT 0.2%, TDP1 cell noCPT -12.1%, KB-V1 MDR tox inactive and KB-3-1 cytotox inactive.
Screening OC(CN1CCN(Cc2ccccc2)CC1)Cn1c2ccccc2c2ccccc21 (stereo not given) returned DT40 TDP1 CPT 23.1µM*, TDP1 cell noCPT inconclusive, KB-V1 MDR tox 23.1µM*, HT1080 IDH1KD tx inconclusive, KB-3-1 cytotox inconclusive and HT1080NT lethal inconclusive.
For O=C(c1ccccc1)N1CCN(C(=O)C2CC2)CC1 the results were DT40 TDP1 CPT 7.5%, TDP1 cell noCPT 2.2%, KB-V1 MDR tox inactive, HT1080 IDH1KD tx 2.6%, KB-3-1 cytotox inactive and HT1080NT lethal 0.5%.
O=C(c1ccc(N2CCCCC2)c([N+](=O)[O-])c1)N(Cc1ccccc1)c1ccccn1 was read as DT40 TDP1 CPT 16.4µM*, TDP1 cell noCPT 18.4µM*, KB-V1 MDR tox inactive, HT1080 IDH1KD tx -4.6%, KB-3-1 cytotox inactive and HT1080NT lethal 0.0%.
For CCOC(=O)C1(C)CCCCCN1C(=O)/C=C/c1ccccc1 (stereo not given) the results were DT40 TDP1 CPT 16.4µM*, TDP1 cell noCPT 16.4µM*, KB-V1 MDR tox inactive, HT1080 IDH1KD tx 18.6%, KB-3-1 cytotox inactive and HT1080NT lethal 22.7%.
`CC[C@]12c3[nH]c4ccccc4c3CCN1C(=O)C(CC(=O)NCCC1=CCCCC1)C[C@@H]2C(=O)N1CCN(C(=O)C2CC2)CC1` (stereo not given in full) gave DT40 TDP1 CPT 18.4µM*, TDP1 cell noCPT 16.4µM*, KB-V1 MDR tox inactive, HT1080 IDH1KD tx 8.3%, KB-3-1 cytotox inactive and HT1080NT lethal 8.2%.
CCCN1CCN(C(=O)Cn2ncc3c4ccccc4n(Cc4cccc(Cl)c4)c3c2=O)CC1 was read as DT40 TDP1 CPT 13µM*, TDP1 cell noCPT 11.6µM*, KB-V1 MDR tox inactive and KB-3-1 cytotox inactive.
For CSc1ccc(Cn2c(C)c(C(=O)NCc3cccc(C(F)(F)F)c3)sc2=O)cc1 the results were DT40 TDP1 CPT inconclusive, TDP1 cell noCPT inconclusive, KB-V1 MDR tox inconclusive, HT1080 IDH1KD tx -16.2%, KB-3-1 cytotox inactive and HT1080NT lethal -17.8%.
O=C(Cc1ccc(S(=O)(=O)N2CCOCC2)s1)Nc1ccccc1N1CCOCC1 was read as DT40 TDP1 CPT inconclusive, TDP1 cell noCPT 11.6µM*, KB-V1 MDR tox inconclusive, HT1080 IDH1KD tx 4.3%, KB-3-1 cytotox inactive and HT1080NT lethal 2.4%.
CCCCCCCC(=O)C(C)C(=O)N(C)[C@H](Cc1ccc(OC)cc1)C(=O)N(C)[C@H](C(N)=O)C(C)C (stereo not given in full) was read as DT40 TDP1 CPT inconclusive, TDP1 cell noCPT 23.1µM*, KB-V1 MDR tox inactive, HT1080 IDH1KD tx -1.1%, KB-3-1 cytotox inactive and HT1080NT lethal 0.6%.
`CCOc1ccc(-c2n[nH]c(=S)n2Cc2ccccc2)cc1` gave DT40 TDP1 CPT inconclusive, TDP1 cell noCPT 20.6µM*, KB-V1 MDR tox inactive, HT1080 IDH1KD tx -0.3%, KB-3-1 cytotox inactive and HT1080NT lethal -2.8%.
Screening CC1CCCC(C)N1C(=O)CSCc1ccc(Cl)cc1 (stereo not given) returned DT40 TDP1 CPT -19.3%, TDP1 cell noCPT -13.1%, KB-V1 MDR tox 18.4µM*, HT1080 IDH1KD tx 1.8%, KB-3-1 cytotox inconclusive and HT1080NT lethal 1.0%.
Screening O=C(Nc1ccc2c(c1)OCO2)C1CCCN(c2nc3ccccc3s2)C1 (stereo not given) returned DT40 TDP1 CPT inconclusive, TDP1 cell noCPT inconclusive, KB-V1 MDR tox inactive, HT1080 IDH1KD tx inconclusive, KB-3-1 cytotox inconclusive and HT1080NT lethal 2.8%.
